Several values for one entry are separate records, joined by “and”; a condition that tells them apart may be missing. Equal values may be shown once. Inconclusive results are not listed. Where a call stands in place of a potency, no number is given. Activity calls are given as the source filed them. Unless noted, calls follow the shape of the full dose curve.
Potency is read from the fitted curve at half-maximal effect.

The first assay in a line: qHTS assay for small molecule agonists of the antioxidant response element (ARE) signaling pathway (AID 743202; active = well fitted activation curve with a large enough effect in the signal ratio in the repeat runs, not every such curve was filed as active; the % refers to the signal ratio). The following applies: HepG2 ARE-bla reporter, beta-lactamase FRET, 16 h; series mostly up to 73.3 µM. The procedure, abridged:
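HepG2 ARE-bla reporter line, 2,000 cells/well; 5 h preincubation 37 C/5% CO2; compound (DMSO) 16 h 37 C; B/G FRET substrate 2 h RT; fluorescence intensity.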
(Quantitative high-throughput screening tests each substance at several concentrations.)
As for `CC1(C)CCC(C)(C)c2cc(C(=O)Nc3ccc(C(=O)O)cc3)ccc21`, the Potency result was “inactive”.

Take `O=C1c2ccccc2Cc2ccccc21`: the Potency entry is “inactive”.

With `O=CC=C(c1ccccc1)c1ccccc1`, the Potency is 43.6 µM (active).

On to `O=C(Nc1cccc([N+](=O)[O-])c1)c1cc2ccccc2cc1O`, for which the Potency is 1.72 µM (active).

In the case of `N=C1N=C(N)c2ccccc21`, the Potency is 19.3 µM (active).

For the compound `O=C1CCCCCN1SSN1CCCCCC1=O`, the Potency entry was “inactive”.

In the case of `Nc1c2ccccc2nc2ccccc12`, the Potency was 4.22 µM (active).

For the compound `Cc1cc(N)c(S(=O)(=O)O)cc1Cl`, the Potency result is “inactive”.

For the compound `CCCCCCCCS(=O)C(C)Cc1ccc2c(c1)OCO2` (centres undefined), the Potency is 19.7 µM (active).

With `CCCN(CCC)C(=O)C(CCC(=O)OCCCN1CCN(CCOC(=O)Cc2c(C)n(C(=O)c3ccc(Cl)cc3)c3ccc(OC)cc23)CC1)NC(=O)c1ccccc1` (centres undefined), the Potency entry is “inactive”.

A short description of the next assay: qHTS assay for small molecule agonists of the antioxidant response element (ARE) signaling pathway - cell viability counter screen (AID 743203). Also: nearly all actives have a fitted effect of over 55% in size. The following applies: ARE-bla HepG2 viability, CellTiter-Glo luminescence, 16 h; series mostly up to 73.3 µM. The procedure, abridged: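 Luminescence read-out (CellTiter-Glo, 30 min at room temperature) measured cell viability in the same wells as the ARE beta-lactamase reporter. HepG2 ARE-bla cells were treated with compounds for 16 hrs at 37C/5% CO2.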
In the case of `CC1(C)CCC(C)(C)c2cc(C(=O)Nc3ccc(C(=O)O)cc3)ccc21`, the Potency entry is “inactive”.

With `C[n+]1ccn(Cc2ccccc2)c1`, the Potency entry was “inactive”.

For the compound `CCOC(=O)c1nc(C(Cl)(Cl)Cl)n(-c2ccc(Cl)cc2Cl)n1`, the Potency was 24.3 µM (active).

As for `CCCN(CCC)c1c([N+](=O)[O-])cc(C(F)(F)F)c(N)c1[N+](=O)[O-]`, the Potency was 60.9 µM (active).

Turning to `CCc1oc2ccccc2c1C(=O)c1cc(Br)c(O)c(Br)c1`, the Potency was 23.7 µM (active).

Turning to `CCN(CC)CCNC(=O)c1c(C)[nH]c(/C=C2\C(=O)Nc3ccc(F)cc32)c1C`, the Potency was 29.8 µM (active).

On to `Oc1ccc(Cl)cc1Sc1cc(Cl)ccc1O`, for which the Potency was 61 µM (active) and 29.8 µM (active).

`CCOc1nc2cccc(C(=O)OC(C)OC(=O)OC3CCCCC3)c2n1Cc1ccc(-c2ccccc2-c2nn[nH]n2)cc1` (centres undefined): the Potency is 30.6 µM (active).

Take `OCCN(CCO)c1nc(N2CCCCC2)c2nc(N(CCO)CCO)nc(N3CCCCC3)c2n1`: the Potency entry is “inactive”.

Consider `O=c1cccccc1O`, for which the Potency entry was “inactive”.

Take `O=C1c2ccccc2Cc2ccccc21`: the Potency result was “inactive”.

On to `Fc1ccc([C@@H]2CCNC[C@H]2COc2ccc3c(c2)OCO3)cc1`, for which the Potency was 29.8 µM (active).

On to `O=CC=C(c1ccccc1)c1ccccc1`, for which the Potency entry was “inactive”.

With `CCOC(=O)/C=C(C)/C=C/C=C(C)/C=C/c1c(C)cc(OC)c(C)c1C`, the Potency entry was “inactive”.

With `O=c1c(-c2ccccc2)c1-c1ccccc1`, the Potency entry was “inactive”.

Regarding `O=C(Nc1cccc([N+](=O)[O-])c1)c1cc2ccccc2cc1O`, the Potency result was “inactive”.

In the case of `COc1ccc(CN2CCN(C(c3ccc(F)cc3)c3ccc(F)cc3)CC2)c(OC)c1OC`, the Potency result was “inactive”.

With `C/C=C1/C(=O)C[C@H]2[C@@H]3CCC4=CC(=O)CC[C@]4(C)[C@H]3CC[C@]12C`, the Potency result was “inactive”.

As to `N=C1N=C(N)c2ccccc21`, the Potency was 54.5 µM (active).

Take `CCCCCCOC(=O)c1ccc(O)cc1`: the Potency result was “inactive”.

`Cc1cc2c(cc1C(F)(F)F)N(C(=O)Nc1ccc(Oc3cccnc3C)nc1)CC2`: the Potency is 34.9 µM (active).

Consider `O=C1CCCCCN1SSN1CCCCCC1=O`, for which the Potency entry is “inactive”.

`Nc1c2ccccc2nc2ccccc12`: the Potency is 24 µM (active).

Turning to `Cc1cc(N)c(S(=O)(=O)O)cc1Cl`, the Potency result is “inactive”.

For `OCc1c[nH]c2ccccc12`, the Potency result was “inactive”.

For `N#CSc1ccc(N)c([N+](=O)[O-])c1`, the Potency entry was “inactive”.

Consider `NC(=O)N1C(=O)C(C(=O)c2cc(Cl)cs2)c2cc(F)c(Cl)cc21` (centres undefined), for which the Potency was 8.63 µM (active).

On to `CCCN(CCC)C(=O)C(CCC(=O)OCCCN1CCN(CCOC(=O)Cc2c(C)n(C(=O)c3ccc(Cl)cc3)c3ccc(OC)cc23)CC1)NC(=O)c1ccccc1` (centres undefined), for which the Potency entry is “inactive”.

`COc1cc(-c2nc(NC(=O)c3cc4cc(C)cc(C)c4n3CC(=O)O)sc2CCC2CCCCC2)c(OC)cc1Cl`: the Potency was 14.1 µM (active).

The values above are taken from PubChem BioAssay (Tox21).
